The other results are listed elsewhere or left out. No count for the full screen is at hand.
Molecular target: furin, P09958
Experiment: furin cleavage Z-score vs untreated control; higher = more cleavage, active = 3.5 or more, inactive = 1 or less, 8 variable residues between constant flanks
How it was run: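 Furin-free reactions served as the baseline for the cleavage Z-score, which is the log read count lowess-adjusted and scaled by median absolute deviation. Counts came from released DNA, adapter-tagged by PCR and sequenced. Purified furin had cut 8-mer peptides fused to a cDNA oligonucleotide on magnetic beads during 7.5, 15 or 30 min at 1:10 enzyme:substrate.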
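Further: purified furin at 1:10 enzyme:substrate in 50 mM HEPES pH 7.5.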

Sequence of furin, P09958 (P09958 whole entry): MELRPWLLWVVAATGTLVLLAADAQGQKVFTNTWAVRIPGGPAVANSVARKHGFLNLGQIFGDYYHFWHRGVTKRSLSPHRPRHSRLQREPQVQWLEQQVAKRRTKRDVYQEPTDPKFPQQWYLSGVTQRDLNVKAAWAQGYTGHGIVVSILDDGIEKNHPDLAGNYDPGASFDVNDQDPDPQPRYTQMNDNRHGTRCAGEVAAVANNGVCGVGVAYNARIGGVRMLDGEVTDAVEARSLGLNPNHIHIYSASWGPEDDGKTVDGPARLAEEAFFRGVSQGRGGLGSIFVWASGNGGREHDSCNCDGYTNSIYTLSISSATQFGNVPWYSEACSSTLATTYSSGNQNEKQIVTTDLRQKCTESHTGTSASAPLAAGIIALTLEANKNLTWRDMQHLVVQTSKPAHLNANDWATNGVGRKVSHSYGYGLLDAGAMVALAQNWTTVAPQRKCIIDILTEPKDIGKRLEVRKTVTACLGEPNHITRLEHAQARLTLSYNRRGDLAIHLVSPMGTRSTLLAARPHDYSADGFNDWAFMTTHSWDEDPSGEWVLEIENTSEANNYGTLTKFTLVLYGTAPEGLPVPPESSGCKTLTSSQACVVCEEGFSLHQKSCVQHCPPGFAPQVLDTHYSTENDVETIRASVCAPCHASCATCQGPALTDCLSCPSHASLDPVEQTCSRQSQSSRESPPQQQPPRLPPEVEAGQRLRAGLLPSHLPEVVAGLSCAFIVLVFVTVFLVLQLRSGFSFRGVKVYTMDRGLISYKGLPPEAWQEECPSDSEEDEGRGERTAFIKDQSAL

| Sequence | furin cleavage Z-score (7.5 min) | furin cleavage Z-score (15 min) | furin cleavage Z-score (30 min) |
| --- | --- | --- | --- |
| CASWLGNIIMAGNASASA [HC1574] | -0.174 (inactive) | -0.173 (inactive) | 0.459 (inactive) |
| CAEVVTSTAVAGNASASA [HC2223] | -1.08 (inactive) | 1.73 | 0.704 (inactive) |
| CAGDDLVVICAGNASASA [HC1529] | -1.44 (inactive) | -0.0771 (inactive) | -0.978 (inactive) |
| CAEPPVVHGCAGNASASA [HC1314] | 0.438 (inactive) | 1.71 | -0.723 (inactive) |
| CARHLRSAGSAGNASASA [FS-1896] | 1.18 | -0.11 (inactive) | 2.17 |
| CARHRRATGAAGNASASA [FS-2944] | 6.7 (active) | 5.37 (active) | 4.1 (active) |
| CARDRRAAGSAGNASASA [FS-1946] | 6.35 (active) | 7.75 (active) | 5.91 (active) |
| CATTPCRGSWAGNASASA [HC70] | -0.828 (inactive) | -1.44 (inactive) | -0.599 (inactive) |
| CAEGERGFFYAGNASASA [EK6] | -2.12 (inactive) | -0.423 (inactive) | -2.28 (inactive) |
| CAEMSRTRRYAGNASASA [FS-1319] | 5.42 (active) | 8.78 (active) | 8.64 (active) |
| CADGAGKRVYAGNASASA [HC1558] | 1.53 | 1.27 | 0.404 (inactive) |
| CASGHRTRRYAGNASASA [FS-192] | 7 (active) | 8.02 (active) | 8.16 (active) |
| CATSQTLLFNAGNASASA [HC1062] | 0.00122 (inactive) | -0.692 (inactive) | -0.503 (inactive) |
| CARLKRDRSAAGNASASA [FS-2220] | 6.33 (active) | 8.55 (active) | 8.68 (active) |
| CAVRKRQVSLAGNASASA [FS-3141] | -1.04 (inactive) | -0.0874 (inactive) | 0.617 (inactive) |
| CARLKRLFLAAGNASASA [FS-2991] | 0.382 (inactive) | -1.83 (inactive) | -1.56 (inactive) |
| CARLKRDLATAGNASASA [FS-2043] | 9.22 (active) | 11.3 (active) | 9.07 (active) |
| CAVRKRSPWLAGNASASA [FS-3142] | -1.29 (inactive) | 0.44 (inactive) | 1.17 |
| CARLKRDPGIAGNASASA [FS-2350] | 3.26 | 4.16 (active) | 3.42 |
| CAVRKRDLQTAGNASASA [FS-3140] | 2.53 | 5.9 (active) | 5.02 (active) |
| CAVLKRDVDIAGNASASA [FS-1815] | 1.04 | -1.55 (inactive) | 0.353 (inactive) |
| CARLKPTLHGAGNASASA [HC967] | -0.75 (inactive) | -0.713 (inactive) | 0.566 (inactive) |
| CAKTPCSAHLAGNASASA [HC2474] | -0.289 (inactive) | -0.529 (inactive) | -1.11 (inactive) |
| CAMEWCSQHLAGNASASA [HC1708] | 0.411 (inactive) | 0.726 (inactive) | 0.812 (inactive) |
| CAEDVVCCSMAGNASASA [HC1368] | -0.171 (inactive) | 0.686 (inactive) | 0.101 (inactive) |
| CATTQCSGSWAGNASASA [HC1882] | -0.496 (inactive) | -1.36 (inactive) | -0.763 (inactive) |
| CAFRVGLHEYAGNASASA [HC1234] | -0.864 (inactive) | -0.389 (inactive) | -0.313 (inactive) |

— the supplement of paper PMC3545927
